Source: PubChem BioAssay AID1210 (NMMLSC, 2008)
Calls of active or inactive are those of the source.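 The calls were made as follows: active = blocks over 70% of labeled estradiol binding at 10 µM, or over a set limit at 100 nM; inactive = the rest.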

The compounds below were run against Estrogen receptor beta (Homo sapiens) (UniProt Q92731) (assay: displacement of fluorescent estrogen from ERbeta – cell-based, Cos7 ERbeta-GFP, flow cytometry, primary screen (AID 1210;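 also: 0% = DMSO vehicle wells and 100% = complete loss of labeled estradiol signal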)). Settings: fluorescent estrogen binding, at 10 µM, hits give high values.
Estrogen receptor beta (Homo sapiens), sequence (Q92731 whole entry, looked up): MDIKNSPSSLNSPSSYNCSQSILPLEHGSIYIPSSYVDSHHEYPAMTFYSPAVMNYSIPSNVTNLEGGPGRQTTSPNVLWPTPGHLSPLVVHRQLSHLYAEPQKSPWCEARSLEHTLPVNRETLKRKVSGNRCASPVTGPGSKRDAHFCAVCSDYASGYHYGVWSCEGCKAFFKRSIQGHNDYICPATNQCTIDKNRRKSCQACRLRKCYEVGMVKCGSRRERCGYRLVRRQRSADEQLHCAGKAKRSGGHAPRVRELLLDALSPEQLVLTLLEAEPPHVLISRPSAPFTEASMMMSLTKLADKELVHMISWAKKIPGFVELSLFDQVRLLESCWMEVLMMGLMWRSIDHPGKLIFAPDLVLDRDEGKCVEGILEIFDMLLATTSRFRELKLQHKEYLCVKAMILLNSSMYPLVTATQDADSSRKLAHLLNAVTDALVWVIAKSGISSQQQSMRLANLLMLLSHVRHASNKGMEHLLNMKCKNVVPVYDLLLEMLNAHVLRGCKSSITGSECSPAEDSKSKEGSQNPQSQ

inhibition, inactive:
Cc1ccc2c(Cl)cc(Cl)c(OCC(=O)NCc3ccco3)c2n1 29%
COc1cc(C(=O)Nc2nnc(-c3sccc3C)s2)cc(OC)c1OC 52%
C=CCn1c(SCC(=O)NC(=O)NCc2ccco2)nc2sc(CC)cc2c1=O 33%
CC1(C)Cc2c(sc3c4nnnn4c4nnnn4c23)CO1 23%
O=C(Nc1nccs1)c1ccc2nccnc2c1 36%
COc1cc(NC(=O)c2cccs2)c(C(=O)OCC(=O)NCc2ccco2)cc1OC 41%
Oc1ccc(C=Nc2ccc(N3CCOCC3)cc2)c(O)c1 51%
Cc1cnc(C(=O)OCC(=O)c2csc(N3CCCCC3)n2)cn1 47%
CCn1c(SCC(=O)Nc2cccc(F)c2)nnc1-c1cc2cc(Br)ccc2o1 39%
CC(=O)c1ccc(NC(=S)N2CCC(O)CC2)cc1 41%
Cc1cc(C)c2c(c1)NC(c1cc3c(cc1Br)OCO3)C1CC=CC21 (configuration not stated) 42%
Cc1ccc(S(=O)(=O)Cc2ccc(C(=O)O)o2)cc1 54%
COC(=O)c1ccc2c(=O)n(CCCCCC(=O)NCc3ccc4c(c3)OCO4)c(=O)[nH]c2c1 68%
O=c1cc(O)c2sc(Nc3ccc(F)cc3)nc2[nH]1 8%
COc1ccccc1N1CCN(C(=O)c2cc3c(s2)CCC3)CC1 22%
O=C(CSc1nnc(SCC(=O)c2ccco2)s1)c1ccco1 56%
O=C1C=CC(O)(c2cc(=O)c3c(O)cc(O)cc3o2)C=C1 29%
